# Results: ChEMBL document CHEMBL4513146, “CO-ADD screening of Karazin Kharkiv National University (Ukraine) compounds”
# Measured potencies and affinities stand elsewhere.
# Tested on: Staphylococcus aureus
# Conditions: Concentration 32 ug.mL-1;; ASSAY_TEST Inhibition of Bacterial Growth; detection method Absorption (OD600); MEDIA CAMHB; plate type 384well; NBS; CORNING #3640; time 18 hr
row,Structure (SMILES),Inhibition
1,COc1ccc(C)cc1NC(=O)CSc1nc2ccccc2n2cnnc12,16.59%
2,Cc1ccc(CNC(=O)Cn2nc3c(Sc4cccc(F)c4)nccn3c2=O)cc1,-7.34%
3,CCCc1nnc2c(=O)n(CC(=O)Nc3ccc(NC(C)=O)cc3)c3ccccc3n12,9.51%
4,CCOC(=O)c1ccccc1NC(=O)Cn1nc2c(Oc3ccc(C)cc3)nccn2c1=O,-14.8%
5,COc1ccc(NC(=O)Cn2nc3c(SCc4ccc(Cl)cc4)nccn3c2=O)cc1OC,6.14%
6,COc1cccc(Cn2nc3ccc(-c4ccccc4)nn3c2=O)c1,13.4%
7,CCc1cccc(NC(=O)Cn2c(=O)c3nnc(C(C)C)n3c3ccccc32)c1,12.07%
8,CC(C)Sc1ccc2nn(CC(=O)Nc3ccc(Br)cc3F)c(=O)n2n1,-2.61%
9,CC(=O)Nc1ccc(NC(=O)CSc2nc3ccccc3n3cnnc23)cc1,-1.2%
10,Cc1ccc(N(CC(=O)OC(C)(C)C)S(=O)(=O)c2ccc3nnc(C)n3c2)cc1,2.37%
11,CCCCOc1ccc(-c2cc3c4nnc(SCC(=O)Nc5c(C)cccc5C)n4ccn3n2)cc1,-7.16%
12,CCc1ccccc1NC(=O)Cn1nc2c(Sc3ccccc3CC)nccn2c1=O,13.37%
13,CC(C)n1c(=O)c2ccc(C(=O)NC3CCCC3)cc2n2c(=O)n(Cc3cccc(C(F)(F)F)c3)nc12,8.2%
14,O=C(Cn1nc2ccc(-c3ccc(Cl)cc3)nn2c1=O)Nc1ccccc1,-4.65%
15,O=S(=O)(c1ccc2nncn2c1)N(Cc1ccccc1F)c1ccc(F)c(F)c1,-7.25%
